From PubChem
FH mod: Identification of activators of human fumarate hydratase by quantitative high-throughput screening. Potency, µM (titrated, usually from 79.9 µM), without a hit: at the highest dose activity change, negative = inhibition, actives largely listed as inhibitors. FH coupled MDH/diaphorase resazurin fluorescence, 15 min. actives 0.22% (n = 54,000). Fumarate hydratase, mitochondrial (Homo sapiens), P07954; further: potency means the concentration at half of the fitted maximal effect; on the % scale 0 is the no-effect control and ±100 the full control effect; the screen sought activators but most active calls are inhibition curves; nearly all actives have a fitted effect of over 45% in size
NTMT1 inhibitor: inhibitors of human N-terminal methyltransferase NTMT1; Q9BV86; NTMT1 MTase-Glo SAH luminescence, purified enzyme; Potency, µM (top dose mostly 114 µM), for inactives: at the top dose activity change, negative = inhibition, most hits filed as inhibitors; actives 2.5% (n = 59,000); AID 1645870;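 further: potency means the concentration at half of the fitted maximal effect; plate controls were DMSO vehicle for no effect and no enzyme for full effect; nearly all actives have a fitted effect of over 65% in size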
Target sequence (Q9BV86 whole entry, looked up): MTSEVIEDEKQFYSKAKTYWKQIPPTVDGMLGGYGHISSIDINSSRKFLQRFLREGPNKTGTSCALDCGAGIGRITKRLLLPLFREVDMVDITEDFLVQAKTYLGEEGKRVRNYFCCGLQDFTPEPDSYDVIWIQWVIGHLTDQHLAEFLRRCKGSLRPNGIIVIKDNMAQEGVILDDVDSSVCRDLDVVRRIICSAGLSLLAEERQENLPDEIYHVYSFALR
HTT promoter inh: inhibitors of huntingtin promoter activity. AID 1508623. Potency, µM (series often up to 57.5 µM), without a hit: top-dose activity change, negative = inhibition, most hits filed as inhibitors. actives 0.93% (n = 48,000). HEK293 HTT promoter firefly luciferase reporter, 24 h; further: potency means the concentration at half of the fitted maximal effect; nearly all actives have a fitted effect of over 50% in size
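Luminescence was read after Dual-Glo reagent and a 10 min room-temperature incubation. Values were normalized to vehicle (0% activity) and zero RLU (-100% activity). Reporter HEK293 cells had been exposed to compounds (up to 57.5 uM final) for 24 h.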
DRV1 agonist: agonists of human resolvin D1 receptor DRV1 (GPR32). AID 1346428. actives 2.5% (n = 48,000). activation, % at 76.9 µM. CHO-K1 GPR32 beta-arrestin PathHunter luminescence, 90 min; zero percent set by DMSO-only wells;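 active means activation of at least 60% and not above a set upper limit, about 1 call in 100 departs from these limits; inconclusive means activation of 40% to 60%, or above that upper limit; inactive means activation under 40%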; further: 0% is about no effect
Target sequence (O75388 whole entry, looked up): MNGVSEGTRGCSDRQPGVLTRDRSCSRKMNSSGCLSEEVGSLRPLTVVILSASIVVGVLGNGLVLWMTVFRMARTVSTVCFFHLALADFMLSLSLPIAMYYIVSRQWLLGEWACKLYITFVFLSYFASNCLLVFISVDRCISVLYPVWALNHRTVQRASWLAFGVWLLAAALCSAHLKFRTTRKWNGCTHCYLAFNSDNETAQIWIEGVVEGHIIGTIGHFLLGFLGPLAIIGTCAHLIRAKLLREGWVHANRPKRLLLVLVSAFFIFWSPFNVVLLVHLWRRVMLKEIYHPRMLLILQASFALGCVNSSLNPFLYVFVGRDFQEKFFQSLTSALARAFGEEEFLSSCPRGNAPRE
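Beta-arrestin recruitment read-out: luminescence from complemented beta-Gal in CHO-K1 GPR32 PathHunter cells, measured 1 h after detection reagent at ambient temperature following 90 min compound exposure at 37 °C; DMSO served as basal (EC0) control.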
HTT-AS promoter: HTT-AS promoter activation | HEK293 HTT-AS promoter firefly luciferase reporter, 24 h; response scale: percent change from vehicle, -100% = no light | actives 0.24% (n = 48,000) | AID 1508624 | Potency, µM (series often up to 57.5 µM), without a hit: at the highest dose activity change, positive = activation, usual class: activators; further: potency means the concentration at half of the fitted maximal effect; nearly all actives have a fitted effect of over 55% in size
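Firefly luciferase signal from promoter-reporter HEK293 cells was scaled between vehicle (0%) and zero RLU (-100%). Compounds were tested at final concentrations of up to 57.5 uM over 24 h at 37 degrees C. PTC124 at 50 uM final served as control inhibitor.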
GALC G270D up: raises human GALC G270D mutant activity in cells. actives 0.1% (n = 45,000). 145M-Twi-hGALC-G270D cells (Twitcher mouse brain line with human GALC G270D), HMU-beta-Gal fluorescence, 48 h. AID 1159614. Potency, µM (series often up to 57.5 µM), actives largely listed as activators; further: potency means the concentration at half of the fitted maximal effect; 0% is about no effect; nearly all actives have a fitted effect of over 65% in size
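Brain-derived Twitcher mouse 145M-Twi cells stably expressing human GALC-G270D or wild-type GALC, treated live, then residual GALC activity read by fluorescence of HMU-b-Gal substrate (0.1 mM final) in citrate-phosphate buffer pH 5.2 with sodium taurocholate. Signal increase indicates enhancement.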
* hit, by the source's call; ! = not confirmed by another sample; [ ] = dose if it differs, or a comment. An excerpt weighted towards active compounds, which were near 4.7% of everything screened. Unless noted, the call rests on the fitted dose curve; in most records, active means well fitted curve in the direction sought with a large enough effect; inconclusive means small, poorly fitted or top-dose-only effect, or another doubt; inactive means no such curve, though single readings can be large; an effect the other way counts as inactive or inconclusive.

`Cc1ccc(NC(=O)c2sc3nc4c(cc3c2N)CN(Cc2ccccc2)CC4)cc1` gave FH mod -4%, NTMT1 inhibitor -22%, HTT promoter inh 6%, DRV1 agonist 116*, HTT-AS promoter 2% and GALC G270D up inactive.
Screening Cc1ccc(Cl)cc1NC(=O)c1cccc(NC(=O)N2CCSc3ncccc32)c1 returned FH mod -12%, NTMT1 inhibitor 1%, HTT promoter inh inconclusive, DRV1 agonist 5, HTT-AS promoter -33% and GALC G270D up inactive.
Screening CC(C)=CCC1C(=O)N(c2ccccc2)N(c2ccccc2)C1=O returned FH mod -6%[53.3 µM], NTMT1 inhibitor 29%[57.5 µM], HTT promoter inh -26%, DRV1 agonist -33, HTT-AS promoter -18% and GALC G270D up inactive.
Screening CC(=O)N1CCN(C(=O)COC(=O)c2ccc([S+](C)(=O)[O-])c([N+](=O)[O-])c2)CC1 returned NTMT1 inhibitor 13%[57.5 µM].
Screening COc1ccc2c(c1)c(C1=C(c3c[nH]c4ccccc34)C(=O)NC1=O)cn2CCCN(C)C returned FH mod -7%[53.3 µM], NTMT1 inhibitor 14µM*, HTT promoter inh -22% and HTT-AS promoter -8%.
Screening C=CC(C)(C)c1[nH]c2cc3c(cc2c1CC1NC(=O)C2=CCCN2C1=O)C=CC(C)(C)O3 (stereo not given) returned FH mod -3%[53.3 µM] and NTMT1 inhibitor 2%[29.8 µM].
CC(C)NC(=O)c1ccc(C#Cc2ccncc2)cn1 was read as FH mod 4% and NTMT1 inhibitor 5%[57.5 µM].
Screening O=C(Nc1ccc(F)cc1)Nc1ccc2snnc2c1 returned FH mod -9%, NTMT1 inhibitor -1%, HTT promoter inh inconclusive, DRV1 agonist 39, HTT-AS promoter -23% and GALC G270D up inactive.
For CCCn1ccc2c(OCC(=O)NCc3ccc(C)cc3)cccc2c1=O the results were FH mod -9%, NTMT1 inhibitor 2%, HTT promoter inh 0%, DRV1 agonist inconclusive, HTT-AS promoter -5% and GALC G270D up inactive.
Screening O=S(=O)(Nc1ccc(-c2ccccc2)cc1)c1ccc(NCc2cccc(Cl)c2O)cc1 returned NTMT1 inhibitor 0%.
`CC(C=CC1=C(C)CCCC1(C)C)=CC=CC(C)=CC(=O)Nc1ccc(O)cc1` gave FH mod -9%, NTMT1 inhibitor 1%, HTT promoter inh inconclusive and HTT-AS promoter -45%[116 µM].
Screening COC(=O)c1ccc(-c2c(NC(C)=O)sc3c2CCNC3)cc1 returned NTMT1 inhibitor 8%.
For O=C(O)c1ccc(O)c2ncc(-c3cccc(N4CCOCC4)c3)cc12 the results were NTMT1 inhibitor 21%.
For O=C(Cc1ccc(F)cc1)NCCc1csc(-c2cccc(F)c2)n1 the results were FH mod -1%, NTMT1 inhibitor 9%, HTT promoter inh inconclusive, DRV1 agonist 103*, HTT-AS promoter -18% and GALC G270D up inactive.
Screening CC(C)C[C@H](CC(=O)NO)C(=O)N[C@H](C(=O)N[C@@H](C)C(=O)NCCN)C(C)(C)C returned FH mod 7%[13.5 µM] and NTMT1 inhibitor 7%[12.6 µM].
For COc1ccc(-c2nc(SCC(=O)Nc3ccc4c(c3)OCCO4)c(-c3ccccc3)[nH]2)cc1 the results were FH mod inconclusive, NTMT1 inhibitor -2%, HTT promoter inh inconclusive, DRV1 agonist -12, HTT-AS promoter -8% and GALC G270D up inactive.
CC(C)(C#N)c1ccc(N2C(=O)OCc3cnc4ccc(-c5cnc6ccccc6c5)cc4c32)cc1 was read as FH mod 0% and NTMT1 inhibitor 5%[57.5 µM].
CCC(C)C1NC(=O)C2C(C)CCN2C(=O)C(CC(O)CO)OC(=O)CCNC(=O)C(C)N(C)C(=O)C(C(C)C)N(C)C1=O (stereo not given) was read as FH mod 7%[20.6 µM] and NTMT1 inhibitor 0%[12.6 µM].
Screening Cc1cc(NC(=O)CCNS(=O)(=O)c2ccc3c(c2)oc(=O)n3C)ccc1Br returned FH mod 1%, NTMT1 inhibitor 1%, HTT promoter inh -15%, DRV1 agonist 12, HTT-AS promoter -18% and GALC G270D up inactive.
Screening Nc1ncnc2c1ncn2[C@@H]1O[C@H](CO)[C@@H](O)[C@H]1O returned FH mod 0%[53.3 µM], NTMT1 inhibitor 50µM*!, HTT promoter inh -8%, DRV1 agonist 4, HTT-AS promoter -13% and GALC G270D up inactive.
`CC(=O)Nc1ccc2nc(SCCOc3ccccc3Cl)sc2c1` gave FH mod inconclusive, NTMT1 inhibitor 23%, HTT promoter inh -11%, DRV1 agonist 69*, HTT-AS promoter -5% and GALC G270D up inactive.
CCCN(CCC)CC(O)Cn1cc(/C=C/C(=O)c2ccc(C)cc2)c2ccccc21 (stereo not given) was read as FH mod -24%, NTMT1 inhibitor -14%, HTT promoter inh inconclusive, DRV1 agonist -11, HTT-AS promoter -21% and GALC G270D up inactive.
For COc1ccc(-c2noc(N3CCC(C(=O)Nc4ccc(F)cc4Cl)CC3)n2)cc1 the results were FH mod -1%, NTMT1 inhibitor 6%, HTT promoter inh 1.8µM*, DRV1 agonist -10, HTT-AS promoter -86% and GALC G270D up inactive.
Screening COc1ccc(/C=C\c2cc(OC)c(OC)c(OC)c2)cc1O returned NTMT1 inhibitor -17%.
Screening O=c1[nH]nc(Sc2ncc([N+](=O)[O-])s2)n1-c1ccc2c(c1)OCCO2 returned FH mod 11%[53.3 µM], NTMT1 inhibitor 4.3µM*!, HTT promoter inh inconclusive and HTT-AS promoter -95%.
